Source: PubChem BioAssay (several laboratories)
An excerpt weighted towards active compounds, which were near 3.9% of everything screened.
TROY signal inh = inhibitors of TROY-driven NF-kB signaling, primary screen, Q293 LMP1-TROYcd cells, NF-kB luciferase, uHTS; Q293 LMP1-TROYcd NF-kB luciferase reporter, 4 h; inhibition, % at 10 µM; hit rate 0.98% among 360,000; AID 1347056, 2019;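 active = compounds whose plate-normalised and pattern-corrected inhibition of the luciferase reporter signal at the single screening dose is 50% or more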
C8 TRAIL sens = viability loss with TRAIL in NB7+C8 cells, primary screen, TRAIL sensitizer project, cell-based, ATPlite luminescence; inhibition (viability loss, TRAIL sensitization), % at 10 µM; hit rate 1% among 360,000;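 active = compounds causing at least 50% loss of cell viability in the single-dose screen, relative to plate controls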
aSyn 5UTR inh = MLPCN primary screen, SNCA 5' untranslated region; AID 1813, 2009; inhibition, % (tested at 7.5 µM); alpha-synuclein 5'UTR reporter, inhibitor activity; hit rate 0.82% among 300,000; in the data active = inhibition above about 60%; inconclusive = no clear call, values can overlap the other calls;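 note: H4 neuroglioblastoma cells stably carrying SNCA 5'UTR luciferase fusion; 0% = DMSO wells and 100% = positive control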
HSP90 refold inh = HSP90 inhibitors, primary screen, cell lysate, luminescence; Rabbit reticulocyte lysate, luciferase refolding luminescence, 3 h; inhibition, % at 5.6 µM; hit rate 0.91% among 290,000; AID 1789, 2009;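 active = inhibition above the screen-wide mean plus 3 SD, computed separately per campaign, cut at about 16% in these data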;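 note: 0% = DMSO wells and 100% = 60 µM geldanamycin wells; inhibitors lower the luminescence because luciferase stays unfolded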
HIF-2a inh = HIF-2a reporter inhibitors, primary screen, luminescence, 786-0 RCC cells; 786-0 RCC cells HIF-2a reporter, luciferase luminescence, overnight; inhibition, % at 18.8 µM; hit rate 0.72% among 360,000; AID 624352, 2012;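 active = inhibition of the luminescence signal of 40% or more relative to plate controls, in a single-dose primary screen at 18.75 µM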
TWEAK Fn14 block = inhibitors of TWEAK-Fn14 signaling, primary screen, luciferase reporter cells, uHTS; hit rate 2% among 360,000; TWEAK-stimulated Fn14 reporter cells, luciferase luminescence, 8 h; inhibition, % at 10 µM; in the data active = inhibition above about 50%
Mdm2-MdmX confirm = retested Mdm2-MdmX interaction blockers, confirmation, cell-based, luminescence, single concentration, set 2; shares compounds with HIF-2a inh; SaOS-2 split-luciferase Mdm2/MdmX complementation; inhibition, % at 8 µM; hit rate 99% among 740;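 active = mean inhibition of the luminescence signal across two replicates at or above 26 percent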
HIF-2a conf = HIF-2a reporter inhibitor retest, confirmation, luminescence, 786-0 RCC cells. hit rate 56% among 1,800. shares compounds with HIF-2a inh. inhibition, % at 18.8 µM. HIF-2a luciferase reporter luminescence, overnight;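 active = mean inhibition across four replicates of at least 40 percent at the single tested concentration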
HIF-1a counter = HIF-1a luciferase reporter signal reduction – MiaPaCa-2 cells, single concentration, counter-screen for HIF-2a inhibitor project, confirmation; hit rate 72% among 1,800; shares compounds with HIF-2a inh; AID 651589, 2012; inhibition, % at 18.8 µM; MiaPaCa-2 HIF-1a luciferase reporter, desferoxamine, overnight;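 active = mean inhibition of the reporter signal across four replicates at the single tested dose of 50% or more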
Starred values were filed as active, the others as inactive; ? = inconclusive; nt = no result given; ! = a repeat was not active.

SMILES	TROY signal inh	C8 TRAIL sens	aSyn 5UTR inh	HSP90 refold inh	HIF-2a inh	TWEAK Fn14 block	HIF-2a conf	HIF-1a counter	others
S=C(Nc1cc(Cl)cc(Cl)c1)NC1CCN(Cc2ccccc2)CC1	35	6	72*	0	42*	-10	12	107*
CC(=O)Nc1ccc(Nc2nc(C)c([N+](=O)[O-])c(N(C)c3ccccc3)n2)cc1	43	2	86*	0	81*	-1	92*	93*
O=C(NCc1ccccc1CN1CCCC1)c1cccc(N2CCCC2=O)c1	16	-4	nt	nt	13	1	nt	nt
CNC(=O)NC(=O)C(C)OC(=O)CCCSc1nc2ccccc2s1 (stereo not drawn)	31	0	20	5	71*	55*	84*	63*
CC1CCN(CC(CS(=O)(=O)c2ccc([N+](=O)[O-])cc2)N2CCC(C)CC2)CC1 (stereo not drawn)	-1	49	-66	-3	93*	8	24	107*	Mdm2-MdmX confirm=103*
CC1(C(=O)NCc2cccc(Cl)c2)Cc2c(-c3cccc(C(N)=O)c3)ccnc2O1 (stereo not drawn)	-7	12	nt	nt	-10	-13	nt	nt
CC(=O)N(C(C)=O)c1ccc(Oc2ccc(Oc3ccc(N(C(C)=O)C(C)=O)cc3)cc2)cc1	5	-10	nt	nt	68*	39	87*	50
O=C(CCl)N(c1ccccc1)C1CCS(=O)(=O)C1 (stereo not drawn)	5	28	-109	7	31	53*	nt	nt	Mdm2-MdmX confirm=103*
O=C(/C=C/c1cccc(Br)c1)N1CCN(c2cccc(C(F)(F)F)c2)CC1	39	-2	-2	-6	20	-1	nt	nt
O=C(NCc1cc(C(F)(F)F)ccc1Cl)c1cccc2c1C(=O)c1ccc(N3CCC(N4CCCCC4)CC3)cc1S2(=O)=O	-7	96*	nt	nt	92*	-93	-4	100*
CCN1CCN(Cc2ccc(NC(=O)c3ccc(C)c(NC(=O)c4c[nH]c5cc(C(F)(F)F)ccc5c4=O)c3)cc2C(F)(F)F)CC1	-3	95*	113*	nt	67*!	-49	11	101*	Mdm2-MdmX confirm=102*
Cc1ccc(S(=O)(=O)N2CCCCC2CCNC(=O)C(=O)NCc2cccnc2)cc1 (stereo not drawn)	11	17	-48	nt	24	5	nt	nt
COc1ccc(Nc2oc(COc3ccc(Cl)cc3)nc2C#N)cc1	32	11	91*	4	50*	88*	34	51*
CCCn1c(C)cc(C(=O)COC(=O)c2ccc[nH]c2=O)c1C	72*	54*	43	2	42*	80*	36	14
Cn1nnnc1Sc1ncnc2scc(-c3cccc(C(F)(F)F)c3)c12	58*	26	nt	nt	84*	90*	91*	99*	Mdm2-MdmX confirm=103*
CC12CCC(C(NC(=S)NN)C1=O)C2(C)C (stereo not drawn)	-4	0	nt	nt	11	4	nt	nt
OC(c1ccc(Cl)c(F)c1)c1ncc(-c2cccc(F)c2)[nH]1 (stereo not drawn)	-5	-21	nt	nt	4	6	nt	nt
COc1cc(/C=N/NC(=O)c2ccncc2)ccc1OC(=O)c1ccccc1Cl	33	-9	-8	-2	7	17	nt	nt
N#Cc1c(N)n(C2CCCCC2)c2nc3ccccc3nc12	72*	-1	62*	-1	42*	37	16	77*
Cc1ccccc1-c1cc2nc(Oc3cccc(F)c3)n(C)c(=O)c2s1	4	9	nt	nt	1	-9	nt	nt
Cc1ccc([C@@H]2CC=C(C(=O)O)[C@H](c3ccc(Br)cc3)N2S(=O)(=O)c2ccc(C)cc2)cc1	29	5	nt	nt	14	18	nt	nt
O=C(Nc1cccc(N2C(=O)C=CC2=O)c1)c1cccs1	-7	2	6	nt	9	-12	nt	nt
CS(=O)(=O)Nc1cccc(NC(=O)C2Cc3c(-c4cccc(F)c4)ccnc3O2)c1 (stereo not drawn)	25	70*	nt	nt	51*	-20	34	89*
Cc1cc2c(cc1C)CSC(c1ccccc1O)SC2	11	11	13	1	-3	42	nt	nt
Cc1[nH]c2ccccc2c1C(=O)CN1C(=O)NC2(CC(C)CC(C)(C)C2)C1=O (stereo not drawn)	14	-4	?	-1	45*	11	28	62*
SMILES	TROY signal inh	C8 TRAIL sens	aSyn 5UTR inh	HSP90 refold inh	HIF-2a inh	TWEAK Fn14 block	HIF-2a conf	HIF-1a counter	others
Cn1cnc([N+](=O)[O-])c1S(=O)(=O)Oc1cccc2ccccc12	74*	43	nt	nt	83*	67*	31	66*
O=C1C=CC(=O)N1c1ccc2c(c1)C(NC(=O)C(F)(F)F)c1ccccc1-2 (stereo not drawn)	-1	5	nt	nt	46*	16	11	17
CC(C)C(=O)N1CCN(c2ccc(NC(=O)c3ccc4c(c3)OCCO4)cc2)CC1	22	-16	34	0	42*	20	-2	-4
O=C(NCCCN1CCCC1)c1ccc(CS(=O)(=O)c2c(Cl)cccc2Cl)o1	-7	-1	-19	2	-6	-1	nt	nt
COc1ccc(-c2cn(Cc3ccc4c(c3)C(=O)c3ccccc3C4=O)nn2)cc1	-1	-14	4	-1	-2	-40	nt	nt
CC(C)(C)[C@H](N)C(=O)N[C@H]1CCC2C3CC=C4C[C@@H](O)CC[C@]4(C)C3CC[C@@]21C (stereo partly drawn)	-6	40	nt	nt	94*	-221	7	105*	Mdm2-MdmX confirm=103*
Cn1nnnc1Sc1ncnc2scc(-c3ccc(C(F)(F)F)cc3)c12	55*	36	nt	nt	94*	93*	98*	102*	Mdm2-MdmX confirm=100*
CCN(CC)C(=O)C1=C(C)N(CCCOC)C(=O)C(CC(=O)NC2CCCCC2)C1 (stereo not drawn)	1	2	nt	nt	8	14	nt	nt
NC1(CO)COC(c2ccccc2)OC1 (stereo not drawn)	-1	-21	nt	nt	-6	8	nt	nt
Cc1oc2ccc(O)c(CN3CCOCC3)c2c1C(=O)c1ccc(Cl)cc1	6	2	8	0	8	16	nt	nt
Cc1cccc(C2(c3cccc(C)c3)CC2C(=O)Nc2ccc([N+](=O)[O-])cc2O)c1 (stereo not drawn)	60*	39	20	-4	22	74*	nt	nt	Mdm2-MdmX confirm=100*
